Calls of active or inactive are those of the source. How the source made its calls: active means hit-call score of the fitted dose curve at least 0.9, where 1 is the maximum; inactive means score below 0.9.
How the values were obtained:
[1] = read-out: Interleukin-8 (IL8), CXCL8 (gene 3576); assay: BSK_CASM3C_IL8: BioMAP Diversity Plus: CASM3C Assay for Interleukin-8 (IL8) Biomarker Activity (AID 2283042); conditions: primary human coronary artery smooth muscle cells; actives raise or lower the signal;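 further: IL-8 protein level quantified by ELISA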
[2] = read-out: Human Leukocyte Antigen - DR isotype (HLADR), HLA-DRA (gene 3122); assay: BSK_CASM3C_HLADR: BioMAP Diversity Plus: CASM3C Assay for Human Leukocyte Antigen - DR isotype (HLADR) Biomarker Activity (AID 2283043); conditions: primary human coronary artery smooth muscle cells; actives raise or lower the signal;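 further: cell-surface HLA-DR protein level quantified by ELISA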
[3] = read-out: Macrophage colony-stimulating factor (MCSF), CSF1 (gene 1435); assay: BSK_CASM3C_MCSF: BioMAP Diversity Plus: CASM3C Assay for Macrophage colony-stimulating factor (MCSF) Biomarker Activity (AID 2283044); conditions: primary human coronary artery smooth muscle cells; actives raise or lower the signal;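 further: M-CSF protein amount quantified by ELISA after 24 h exposure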
[4] = read-out: Low-density lipoprotein receptor (LDLR), LDLR (gene 3949); assay: BSK_CASM3C_LDLR: BioMAP Diversity Plus: CASM3C Assay for Low-density lipoprotein receptor (LDLR) Biomarker Activity (AID 2283045); conditions: primary human coronary artery smooth muscle cells; actives raise or lower the signal;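 further: LDLR protein level on the cell surface quantified by ELISA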
[5] = read-out: Monocyte Chemoattractant Protein-1 (MCP1), CCL2 (gene 6347); assay: BSK_CASM3C_MCP1: BioMAP Diversity Plus: CASM3C Assay for Monocyte Chemoattractant Protein-1 (MCP1) Biomarker Activity (AID 2283046); conditions: primary human coronary artery smooth muscle cells; actives raise or lower the signal;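 further: MCP-1 level quantified by ELISA 24 h after dosing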
[6] = BSK_CASM3C_Proliferation: Cell Proliferation Assessment in the BioMAP Diversity Plus: CASM3C Assay (AID 2283047); conditions: primary human coronary artery smooth muscle cells;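 further: sulforhodamine B total protein stain as relative cell number at 560 nm; sub-confluent cells exposed 48 h before staining; fitted both ways against DMSO so gain or loss of cell number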
[7] = read-out: Monokine induced gamma interferon (MIG), CXCL9 (gene 4283); assay: BSK_CASM3C_MIG: BioMAP Diversity Plus: CASM3C Assay for Monokine induced gamma interferon (MIG) Biomarker Activity (AID 2283048); conditions: primary human coronary artery smooth muscle cells; actives raise or lower the signal;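 further: MIG protein level measured by ELISA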
[8] = read-out: serum amyloid A (SAA), SAA1 (gene 6288); assay: BSK_CASM3C_SAA: BioMAP Diversity Plus: CASM3C Assay for serum amyloid A (SAA) Biomarker Activity (AID 2283049); conditions: primary human coronary artery smooth muscle cells; actives raise or lower the signal;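 further: SAA protein level quantified by ELISA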
[9] = BSK_CASM3C_SRB: Viability Assessment in the BioMAP Diversity Plus: CASM3C Assay (AID 2283050); conditions: primary human coronary artery smooth muscle cells;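 further: total protein by SRB staining as cytotoxicity measure in parallel cultures; cells exposed to compound for 24 h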
[10] = read-out: Thrombomodulin, THBD (gene 7056); assay: BSK_CASM3C_Thrombomodulin: BioMAP Diversity Plus: CASM3C Assay for Thrombomodulin Biomarker Activity (AID 2283051); conditions: primary human coronary artery smooth muscle cells; actives raise or lower the signal;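 further: thrombomodulin protein level measured by ELISA 24 h after dosing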

Measured: AC50

CCCC[C@H]1CN(CC2CCOCC2)C(=O)OC12CCN(C1(C)CCN(C(=O)c3c(C)ncnc3C)CC1)CC2
inactive: all assays above

O=Cc1ccccc1C=O
inactive: all assays above

CCCCCCCCCCCCCCOS(=O)(=O)O
inactive: all assays above

CC1(C)C(=O)NC(=O)N1CO
inactive: all assays above

O=C(O)c1[nH]n(-c2ccc(S(=O)(=O)O)cc2)c(=O)c1N=Nc1ccc(S(=O)(=O)O)cc1
inactive: all assays above

OCC(CO)n1cnc(-c2ccc(F)cc2)c1-c1ccnc(Oc2ccccc2)n1
active: [2] 0.408 µM | [3] 0.759 µM
inactive: all other assays above

CC(=O)[C@@]1(O)CC[C@H]2[C@@H]3CCC4=CC(=O)CC[C@]4(C)[C@H]3CC[C@@]21C
inactive: all assays above

CCCCCCC(C=O)=Cc1ccccc1
active: [6] 30.9 µM
inactive: all other assays above

COC(=O)[C@H]1[C@H]2C[C@@H]3c4[nH]c5cc(OC)ccc5c4CCN3C[C@H]2C[C@@H](OC(=O)c2cc(OC)c(OC)c(OC)c2)[C@@H]1OC
active: [4] 8.87 µM | [6] 21.3 µM | [10] 16.9 µM
inactive: all other assays above

CC(=O)OC1CC(C)OC(C)O1 (stereo unspecified)
inactive: all assays above

CC(C)NCC(O)c1ccc(O)c(O)c1 (stereo unspecified)
inactive: all assays above

O=[Si]=O
inactive: all assays above

CCOCCOCCO
inactive: all assays above

CC(=O)O
inactive: all assays above

CCCCCCCCCCCCCCCCO
inactive: all assays above

CC(C)COC(=O)CCCCC(=O)OCC(C)C
inactive: all assays above

O=C1OC(c2ccc(O)cc2)(c2ccc(O)cc2)c2ccccc21
active: [6] 28.2 µM
not listed: [1]
inactive: all other assays above

Cc1ccc(-c2cc(C(F)(F)F)nn2-c2ccc(S(N)(=O)=O)cc2)cc1
active: [1] 32.7 µM | [2] 32.4 µM | [4] 22.5 µM | [5] 31.5 µM | [6] 30.8 µM | [7] 31 µM | [8] 31.2 µM | [9] 33.9 µM | [10] 4.85 µM

O=C(Oc1ccccc1)c1cccc(C(=O)Oc2ccccc2)c1
inactive: all assays above

CN(C)C(=O)NC1(c2ccccc2)CCN(CC[C@@]2(c3ccc(F)c(F)c3)CN(C(=O)c3ccccc3)CCO2)CC1
inactive: all assays above

Cc1c(C)c2c(c(C)c1O)CCC(C)(COc1ccc(CC3SC(=O)NC3=O)cc1)O2 (stereo unspecified)
active: [6] 6.88 µM | [10] 5.08 µM
inactive: all other assays above

N[C@@H](Cc1c[nH]c2ccccc12)C(=O)O
inactive: all assays above

CCCCCCCCCC[N+](C)(C)[O-]
inactive: all assays above

NC1CCCCC1
inactive: all assays above

CCN(CC)CCOc1ccc(C(=C(Cl)c2ccccc2)c2ccccc2)cc1
active: [1] 32 µM | [2] 23.9 µM | [3] 26.2 µM | [4] 30.6 µM | [5] 33 µM | [6] 15 µM | [7] 31.5 µM | [8] 25.9 µM | [9] 28 µM
inactive: [10]

CCCCCCC(CCCCCCCCCCC(=O)OCC(COC(C)=O)OC(C)=O)OC(C)=O (stereo unspecified)
inactive: all assays above

CCCCC(CC)CO (stereo unspecified)
inactive: all assays above

Nc1nc(=S)c2[nH]cnc2[nH]1
active: [4] 3.72 µM | [6] 4.67 µM
inactive: all other assays above

O=C1O[C@H]([C@H](O)CO)C(O)=C1O
inactive: all assays above

CCCC(=O)O
inactive: all assays above

Cc1cc(Cc2ccc(N)c(C)c2)ccc1N
not listed: [8]
inactive: all other assays above

CC(C)OC(=O)C(C)(C)Oc1ccc(C(=O)c2ccc(Cl)cc2)cc1
active: [4] 20 µM | [10] 11 µM
inactive: all other assays above

CCCCOC(=O)CCCCC(=O)OCCCC
inactive: all assays above

CC(=O)O[C@]1(C(C)=O)CC[C@H]2[C@@H]3C=C(Cl)C4=CC(=O)[C@@H]5C[C@@H]5[C@]4(C)[C@H]3CC[C@@]21C
not listed: [8]
inactive: all other assays above

O=C(O)CN(CC(=O)O)CC(=O)O
inactive: all assays above

C/C=C/C=C/C(=O)O
inactive: all assays above

CC(C)c1cccc(C(C)C)c1
inactive: all assays above

CC(=O)CC(c1ccccc1)c1c(O)c2ccccc2oc1=O (stereo unspecified)
inactive: all assays above

CC(C)(O)c1ccc(CNC(=O)c2cccnc2Oc2ccc(F)cc2)cc1
active: [2] 2.12 µM
inactive: all other assays above

NCCOCCOCCN
inactive: all assays above

CC(COCC(C)OC(=O)c1ccccc1)OC(=O)c1ccccc1 (stereo unspecified)
inactive: all assays above

Cc1cn([C@H]2C=C[C@@H](CO)O2)c(=O)[nH]c1=O
inactive: all assays above

CCC(C)N(C)C(=O)c1cc2ccccc2c(-c2ccccc2Cl)n1 (stereo unspecified)
inactive: all assays above

COc1ccc(OC(F)(F)F)cc1CN[C@H]1CCCN[C@H]1c1ccccc1
active: [2] 14.7 µM | [4] 6.31 µM | [6] 29.6 µM | [9] 15 µM
inactive: all other assays above

O=C(O)CC(O)(CC(=O)O)C(=O)O
inactive: all assays above
